Drawing on PubChem BioAssay (Tox21), this text covers Potency, outcome and max activation for 11 compounds.

SMILES strings stand for the structures. A number with no mark means an inactive call. Results filed as inconclusive are left out. Activity calls are given as the source filed them. Calls come from the whole dose curve; as a rule, active = well fitted curve in the direction sought with a large enough effect in the repeat runs; inconclusive = weak or mixed curves; inactive = no such curve, though single readings can be large; an effect the other way counts as inactive or inconclusive.

Test [1] in a line: Caspase-3/7 induction in HepG2 cells by small molecules, qHTS assay (AID 1346978). Note: nearly all actives have a fitted effect of over 15% in size. Put shortly: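 Caspase-3/7 induction was measured by Caspase-Glo 3/7 luminescence (30 min, room temperature) after a 17 hr compound exposure of wild-type HepG2 cells seeded at 2,000 per well and pre-incubated 5 hr.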
The nature of test [2]: Caspase-3/7 induction in CHO-K1 cells by small molecules, qHTS cell viability counter screen (AID 1346979). Note: nearly all actives have a fitted effect of over 35% in size. The gist of the method: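 CHO-K1 wt, 1,500 cells/well; 5hr pre-incubation 37C/5% CO2; compound pin transfer (DMSO); 16hr exposure; CellTiter-Fluor added, 1hr, fluorescence read.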
A short description of test [3]: Caspase-3/7 induction in CHO-K1 cells by small molecules, qHTS assay (AID 1346980). Note: nearly all actives have a fitted effect of over 15% in size. Put shortly:
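Luminescent Caspase-Glo 3/7 read (30min, room temperature) quantified apoptosis induction. Cells were wild-type CHO-K1, treated with compound for 17hr at 37 C and 5% CO2.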

A short description of test [4]: Caspase-3/7 induction in HepG2 cells by small molecules, qHTS cell viability counter screen (AID 1346981). Note: series mostly up to about 92 µM; nearly all actives have a fitted effect of over 30% in size. Put shortly: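 Wild-type HepG2 cells (2,000/well) were allowed to settle for 5 hr at 37 C, 5% CO2, then dosed with compounds in DMSO by pin transfer. After 16 hr at 37 C, CellTiter-Fluor was added and fluorescence read 1 hr later.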
Test [5] addresses Nuclear receptor subfamily 1 group I member 2 (Homo sapiens) (UniProt O75469). The test is described as follows: Human pregnane X receptor (PXR) small molecule agonists, qHTS assay (AID 1346982). Note: nearly all actives have a fitted effect of over 35% in size. Note: potency is the fitted concentration of half-maximal effect. Put shortly: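 PXR-Luc HepG2 cells (CYP3A4 promoter-driven luciferase) were seeded in medium with 5% charcoal-stripped FBS, left 5 hr at 37 C, then exposed to compounds in DMSO for 24 hr. Luminescence was read after ONE-Glo addition.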

Test [6] concerns the target Nuclear receptor subfamily 1 group I member 2 (Rattus norvegicus) (UniProt Q9R1A7). The test is described as follows: Rat pregnane X receptor (rPXR) activation by small molecules, qHTS assay (AID 1346983). Note: nearly all actives have a fitted effect of over 20% in size. Note: potency is the fitted concentration of half-maximal effect. The conditions noted are these: rPXR luciferase reporter cells, One-Glo luminescence, 24 h; max activation: active compounds read high. Put shortly:
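Luminescent readout (One-Glo luciferase, 30 min room temperature) followed 24 hr compound treatment at 37 C of rPXR cells plated 2,000 per well and preincubated 5hr; qHTS format with compounds delivered in DMSO.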

Test [7] deals with Nuclear receptor subfamily 1 group I member 2 (Homo sapiens) (UniProt O75469). The test is described as follows: CYP3A4 induction through human pregnane X receptor (PXR) by small molecules, qHTS assay (AID 1346984). Note: nearly all actives have a fitted effect of over 40% in size. Note: potency is the fitted concentration of half-maximal effect. The gist of the method: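 DPX-2 cells (HepG2 co-transfected with PXR and CYP3A4 promoter-luciferase) treated with compounds 24 h at 37C; luciferin-IPA CYP3A4 substrate 3uM final added for 3 h, then One-Glo; luminescence read. qHTS format.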

For test [8] the target is unchanged. The test is described as follows: Human pregnane X receptor (PXR) activation by small molecules, qHTS assay (AID 1346985). Note: nearly all actives have a fitted effect of over 40% in size. Note: potency is the fitted concentration of half-maximal effect. Put shortly:
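DPX-2 cells (HepG2 co-transfected with a PXR response element and a CYP3A4-promoter luciferase construct) were seeded at 2,000 per well, rested 5 hr at 37C, then exposed to DMSO-dissolved compounds for 24 hr. Activation was read as luciferase luminescence.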

For test [9], the target named is Cytochrome P450 2D6 (Homo sapiens) (UniProt P10635). Briefly: Cytochrome P450 Family 2 Subfamily D Member 6 (CYP2D6) small molecule antagonists: luciferase reporter qHTS assay (AID 1671196). Note: nearly all actives have a fitted effect of over 50% in size. Note: potency is the fitted concentration of half-maximal effect. The gist of the method:
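CYP2D6 enzyme–substrate mix was held with compound for 10 min at room temperature, then NADPH regeneration solution was added and the reaction ran 1 h at room temperature. Luciferin product was detected by luminescence after 20 min with detection reagent.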

Test [10] deals with Cytochrome P450 2C9 (Homo sapiens) (UniProt P11712). The test is described as follows: Cytochrome P450 Family 2 Subfamily C Member 9 (CYP2C9) small molecule antagonists: luciferase reporter qHTS assay (AID 1671198). Note: nearly all actives have a fitted effect of over 50% in size. Note: potency is the fitted concentration of half-maximal effect. The gist of the method:
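Enzyme-substrate mix preincubated with compound 10 min at room temperature; reaction started with NADPH regeneration solution, 1 h 37C. Luminescent luciferin product read after 20 min detection reagent.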

The target in test [11] is Cytochrome P450 1A2 (Homo sapiens) (UniProt P05177). The test is described as follows: Cytochrome P450 Family 1 Subfamily A Member 2 (CYP1A2) small molecule antagonists: luciferase reporter qHTS assay (AID 1671199). Note: series mostly up to about 120 µM; nearly all actives have a fitted effect of over 50% in size. Put shortly:
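Human CYP1A2 activity measured with a P450-Glo proluciferin substrate; compounds in DMSO preincubated 10 min at room temperature with enzyme-substrate mix, then NADPH regeneration system added for 1 h. Luciferin detection reagent, 20 min, luminescence read.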

Test [12] deals with Voltage-gated inwardly rectifying potassium channel KCNH2 (Homo sapiens) (UniProt Q12809). Briefly: Human Ether-a-go-go-Related Gene (hERG) channel small molecule antagonists: fluorescence cell-based qHTS assay (AID 1671200). Note: nearly all actives have a fitted effect of over 50% in size. Note: potency is the fitted concentration of half-maximal effect. Put shortly: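 Read-out: thallium influx as a surrogate for potassium, tracked as fluorescence (480 nm ex/540 nm em) every second for 2 min after Stimulus Buffer addition in dye-loaded hERG-U2OS cells.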

In test [13] the target is Cytochrome P450 3A4 (Homo sapiens) (UniProt P08684). The test is described as follows: Cytochrome P450 Family 3 Subfamily A Member 4 (CYP3A4) small molecule antagonists: luciferase reporter qHTS assay (AID 1671201). Note: nearly all actives have a fitted effect of over 50% in size. Note: potency is the fitted concentration of half-maximal effect. The gist of the method:
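Luminescent readout (RLU) proportional to CYP3A4 activity, from luciferin generated off a proluciferin substrate. Enzyme–substrate mix plus compound 10 min at room temp, NADPH regeneration 1 h, detection reagent 20 min.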

Test [14] has as its target Cytochrome P450 2C19 (Homo sapiens) (UniProt P33261). Briefly: Cytochrome P450 Family 2 Subfamily C Member 19 (CYP2C19) small molecule antagonists: luciferase reporter qHTS assay (AID 1671197). Note: nearly all actives have a fitted effect of over 65% in size. Note: potency is the fitted concentration of half-maximal effect. Put shortly:
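Inhibition of CYP2C19 was scored from loss of luminescence in a P450-Glo proluciferin substrate assay, NADPH-started and run 1 h at 37C, with ketoconazole as positive control.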
% is set by controls: 0 for no effect and ±100 for the full control effect.

Cytochrome P450 2D6 (Homo sapiens), sequence (P10635 whole entry, looked up): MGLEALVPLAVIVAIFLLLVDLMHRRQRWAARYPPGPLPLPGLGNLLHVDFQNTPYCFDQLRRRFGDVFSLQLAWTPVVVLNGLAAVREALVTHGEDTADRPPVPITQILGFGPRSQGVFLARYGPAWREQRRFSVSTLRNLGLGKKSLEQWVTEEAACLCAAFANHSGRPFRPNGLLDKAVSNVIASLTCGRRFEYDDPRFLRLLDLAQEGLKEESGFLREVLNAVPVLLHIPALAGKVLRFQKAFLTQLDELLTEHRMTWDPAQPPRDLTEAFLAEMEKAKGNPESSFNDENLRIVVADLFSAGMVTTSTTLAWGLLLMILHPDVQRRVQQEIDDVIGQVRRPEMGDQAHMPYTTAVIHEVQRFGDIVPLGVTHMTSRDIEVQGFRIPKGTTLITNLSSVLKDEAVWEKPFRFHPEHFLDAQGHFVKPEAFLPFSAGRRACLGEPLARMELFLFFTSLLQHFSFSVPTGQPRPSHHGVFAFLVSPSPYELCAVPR
Cytochrome P450 2C19 (Homo sapiens), sequence (P33261 whole entry, looked up): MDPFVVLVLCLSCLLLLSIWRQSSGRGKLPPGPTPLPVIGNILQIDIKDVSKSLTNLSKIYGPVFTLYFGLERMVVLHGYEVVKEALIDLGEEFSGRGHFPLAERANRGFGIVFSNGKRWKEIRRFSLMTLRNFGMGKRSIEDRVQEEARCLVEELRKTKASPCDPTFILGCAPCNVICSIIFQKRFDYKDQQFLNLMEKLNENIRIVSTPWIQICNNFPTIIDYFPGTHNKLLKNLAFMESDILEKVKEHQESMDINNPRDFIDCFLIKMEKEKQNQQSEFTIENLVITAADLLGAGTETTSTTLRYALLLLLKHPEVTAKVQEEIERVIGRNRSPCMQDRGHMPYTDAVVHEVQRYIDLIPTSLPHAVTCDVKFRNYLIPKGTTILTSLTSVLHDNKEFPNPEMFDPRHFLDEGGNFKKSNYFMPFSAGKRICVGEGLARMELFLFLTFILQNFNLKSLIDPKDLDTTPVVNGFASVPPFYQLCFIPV
Voltage-gated inwardly rectifying potassium channel KCNH2 (Homo sapiens), sequence (Q12809 whole entry, looked up): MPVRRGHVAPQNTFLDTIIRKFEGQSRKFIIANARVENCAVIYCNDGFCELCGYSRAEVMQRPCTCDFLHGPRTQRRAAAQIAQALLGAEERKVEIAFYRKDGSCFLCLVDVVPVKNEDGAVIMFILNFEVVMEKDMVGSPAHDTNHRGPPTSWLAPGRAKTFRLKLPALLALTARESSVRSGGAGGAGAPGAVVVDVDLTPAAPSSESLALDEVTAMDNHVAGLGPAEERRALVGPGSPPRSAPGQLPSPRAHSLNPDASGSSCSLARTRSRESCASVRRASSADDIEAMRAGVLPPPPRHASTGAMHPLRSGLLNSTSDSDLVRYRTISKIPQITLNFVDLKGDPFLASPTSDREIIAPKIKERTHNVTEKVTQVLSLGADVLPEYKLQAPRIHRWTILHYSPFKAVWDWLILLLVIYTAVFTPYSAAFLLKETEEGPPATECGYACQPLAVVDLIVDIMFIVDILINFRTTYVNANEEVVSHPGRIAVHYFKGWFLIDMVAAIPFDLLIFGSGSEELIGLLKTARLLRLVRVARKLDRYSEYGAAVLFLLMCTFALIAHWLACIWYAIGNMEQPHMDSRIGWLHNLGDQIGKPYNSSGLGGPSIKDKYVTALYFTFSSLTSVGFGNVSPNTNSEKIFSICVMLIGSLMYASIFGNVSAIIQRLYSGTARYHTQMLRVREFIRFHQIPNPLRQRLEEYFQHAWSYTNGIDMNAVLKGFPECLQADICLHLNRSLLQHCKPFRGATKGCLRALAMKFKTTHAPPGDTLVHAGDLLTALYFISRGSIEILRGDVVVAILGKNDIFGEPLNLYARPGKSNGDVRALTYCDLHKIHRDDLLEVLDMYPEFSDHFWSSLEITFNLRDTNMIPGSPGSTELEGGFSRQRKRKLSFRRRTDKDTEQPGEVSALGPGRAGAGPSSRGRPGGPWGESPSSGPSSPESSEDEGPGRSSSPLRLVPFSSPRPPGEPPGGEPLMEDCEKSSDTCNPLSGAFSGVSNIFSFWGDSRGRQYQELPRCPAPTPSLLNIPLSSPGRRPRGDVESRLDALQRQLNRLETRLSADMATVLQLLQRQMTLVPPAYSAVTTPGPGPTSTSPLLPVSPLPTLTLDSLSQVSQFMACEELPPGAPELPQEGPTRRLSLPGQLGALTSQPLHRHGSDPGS
Cytochrome P450 1A2 (Homo sapiens), sequence (P05177 whole entry, looked up): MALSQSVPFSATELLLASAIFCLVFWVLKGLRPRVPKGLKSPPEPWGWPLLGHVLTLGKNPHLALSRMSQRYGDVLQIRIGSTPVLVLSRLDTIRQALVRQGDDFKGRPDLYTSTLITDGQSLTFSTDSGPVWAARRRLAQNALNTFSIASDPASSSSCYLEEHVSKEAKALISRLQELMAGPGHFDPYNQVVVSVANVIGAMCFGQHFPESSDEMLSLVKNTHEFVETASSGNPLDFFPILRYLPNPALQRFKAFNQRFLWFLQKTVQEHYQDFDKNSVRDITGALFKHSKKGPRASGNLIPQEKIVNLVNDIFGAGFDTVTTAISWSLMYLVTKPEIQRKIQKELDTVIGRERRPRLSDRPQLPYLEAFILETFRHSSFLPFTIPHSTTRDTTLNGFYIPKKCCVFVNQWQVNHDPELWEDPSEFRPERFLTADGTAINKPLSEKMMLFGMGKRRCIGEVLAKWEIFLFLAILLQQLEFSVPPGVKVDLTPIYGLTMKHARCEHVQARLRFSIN
Nuclear receptor subfamily 1 group I member 2 (Homo sapiens), sequence (O75469 whole entry, looked up): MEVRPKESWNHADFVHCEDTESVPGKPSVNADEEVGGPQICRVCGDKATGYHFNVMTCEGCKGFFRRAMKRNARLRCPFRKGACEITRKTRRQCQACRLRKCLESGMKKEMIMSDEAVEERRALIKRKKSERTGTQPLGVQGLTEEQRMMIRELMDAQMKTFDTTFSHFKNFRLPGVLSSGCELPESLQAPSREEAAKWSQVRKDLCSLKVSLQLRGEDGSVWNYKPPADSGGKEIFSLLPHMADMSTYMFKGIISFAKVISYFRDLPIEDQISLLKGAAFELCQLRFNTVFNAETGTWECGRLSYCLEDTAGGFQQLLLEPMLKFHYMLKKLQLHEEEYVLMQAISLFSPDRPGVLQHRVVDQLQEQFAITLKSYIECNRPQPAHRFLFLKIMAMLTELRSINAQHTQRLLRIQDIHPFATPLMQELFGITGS
Cytochrome P450 3A4 (Homo sapiens), sequence (P08684 whole entry, looked up): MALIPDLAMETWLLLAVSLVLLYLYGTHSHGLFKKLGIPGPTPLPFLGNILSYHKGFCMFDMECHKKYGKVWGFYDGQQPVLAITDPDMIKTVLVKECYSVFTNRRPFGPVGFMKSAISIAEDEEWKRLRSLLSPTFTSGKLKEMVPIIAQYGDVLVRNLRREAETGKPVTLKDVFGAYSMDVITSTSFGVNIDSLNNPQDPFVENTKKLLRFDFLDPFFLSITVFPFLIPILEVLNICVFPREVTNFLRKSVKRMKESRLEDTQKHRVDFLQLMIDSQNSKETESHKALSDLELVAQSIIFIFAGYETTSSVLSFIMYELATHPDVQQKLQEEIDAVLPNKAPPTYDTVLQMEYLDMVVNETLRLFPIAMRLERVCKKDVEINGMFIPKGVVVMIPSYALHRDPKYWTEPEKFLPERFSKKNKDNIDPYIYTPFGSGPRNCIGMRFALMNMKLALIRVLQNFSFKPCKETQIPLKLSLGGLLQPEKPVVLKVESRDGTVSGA
Nuclear receptor subfamily 1 group I member 2 (Rattus norvegicus), sequence (Q9R1A7 whole entry, looked up): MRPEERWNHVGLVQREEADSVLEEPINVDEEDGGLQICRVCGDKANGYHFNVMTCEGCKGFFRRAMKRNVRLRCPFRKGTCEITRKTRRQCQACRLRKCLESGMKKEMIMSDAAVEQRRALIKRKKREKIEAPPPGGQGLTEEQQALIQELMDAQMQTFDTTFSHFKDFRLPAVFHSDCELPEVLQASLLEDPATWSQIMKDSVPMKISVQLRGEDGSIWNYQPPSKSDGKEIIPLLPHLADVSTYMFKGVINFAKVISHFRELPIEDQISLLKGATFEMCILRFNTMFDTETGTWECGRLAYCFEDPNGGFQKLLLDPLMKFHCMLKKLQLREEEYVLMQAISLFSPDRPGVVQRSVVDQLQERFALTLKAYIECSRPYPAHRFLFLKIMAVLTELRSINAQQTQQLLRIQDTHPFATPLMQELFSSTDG
Cytochrome P450 2C9 (Homo sapiens), sequence (P11712 whole entry, looked up): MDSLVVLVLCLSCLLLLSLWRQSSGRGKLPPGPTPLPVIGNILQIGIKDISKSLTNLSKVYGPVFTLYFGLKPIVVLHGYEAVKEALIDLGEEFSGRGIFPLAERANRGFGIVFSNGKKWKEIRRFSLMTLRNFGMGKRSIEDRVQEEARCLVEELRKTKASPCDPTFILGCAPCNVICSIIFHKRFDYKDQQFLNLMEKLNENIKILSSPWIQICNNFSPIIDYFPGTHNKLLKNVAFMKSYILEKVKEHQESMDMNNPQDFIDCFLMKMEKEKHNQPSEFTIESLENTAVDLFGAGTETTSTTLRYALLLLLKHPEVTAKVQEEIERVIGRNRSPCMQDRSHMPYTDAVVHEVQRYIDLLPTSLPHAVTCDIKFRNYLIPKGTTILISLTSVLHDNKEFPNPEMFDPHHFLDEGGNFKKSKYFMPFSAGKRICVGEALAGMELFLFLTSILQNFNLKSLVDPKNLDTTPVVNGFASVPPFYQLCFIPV

Take `COc1cc(N)c(Cl)cc1C(=O)NC1CCN(Cc2ccccc2)CC1`: the Potency result in test [1], in [2], in test [4], in test [5], in [7] and in test [8] was “inactive” throughout. Moreover, the Potency result in [10] and in test [11] was “inactive” each time. Besides, the compound was classed as inactive in test [3]. In addition, the max activation in test [6] was -4.93%. Besides, the Potency in [9] is 0.0309 µM (active); in test [12], 16.9 µM (active); in [13], 1.55 µM (active).
For `CC(C)(C)C1CCCCC1=O` (centres undefined), the Potency entry in test [1], in test [2], in test [4], in test [5], in [9] and in [14] was “inactive” throughout. Further, the Potency entry in test [10], in test [11], in test [12] and in test [13] was “inactive” in each case. The outcome in [3] was inactive.
In the case of `CCC(=O)O[C@]1(C(=O)SCF)[C@H](C)C[C@H]2[C@@H]3C[C@H](F)C4=CC(=O)C=C[C@]4(C)[C@@]3(F)[C@@H](O)C[C@@]21C`, the Potency entry in test [1], in test [2], in test [4], in test [7], in [14] and in [11] was “inactive” each time. Also, the Potency entry in test [12] is “inactive”. The outcome in test [3] was inactive. In addition, the Potency is 0.473 µM (active) in test [5], 1.58 µM (active) in test [6], 447 nM (active) in [8] and 4.9 µM (active) in test [10].
As for `Cc1ccc([N+](=O)[O-])cc1Cl`, the Potency entry in test [1], in [2], in test [4], in [9], in test [14] and in test [10] was “inactive” in each case. Besides, the Potency entry in test [11], in test [12] and in [13] was “inactive” throughout. For the same compound, the call in test [3] was inactive. The Potency in [5] is 61.9 µM (active).
For the compound `CN(CC1(C)CCCO1)S(=O)(=O)c1ccc(Cl)c(S(N)(=O)=O)c1` (centres undefined), the Potency result in [1], in [2], in [4], in [9], in test [14] and in test [10] was “inactive” in each case. The Potency entry in [11] and in test [12] was “inactive” throughout. Further, the result in test [3] was inactive. For the same compound, the Potency in test [5] is 10.6 µM (active).
On to `CO[Si](C)(C)OC`, for which the Potency entry in [1], in [2], in test [4] and in test [5] was “inactive” in each case. For the same compound, in test [3], the compound was classed as inactive.
For `CCN(CC)CCOc1ccc(Cc2ccccc2)cc1`, the Potency result in test [1], in [2], in test [4], in test [10], in test [11] and in [13] was “inactive” in each case. The compound was called inactive in test [3]. In addition, the Potency in test [5] was 23.7 µM (active); in [7] it was 11.2 µM (active); in test [8], 4470 nM (active); in test [9], 9.77 µM (active); in test [14], 0.55 µM (active); in test [12], 7.56 µM (active).
Take `N#Cc1ccc(C(c2ccc(C#N)cc2)n2cncn2)cc1`: the Potency result in test [1], in test [2], in [4], in test [5], in test [7] and in test [8] was “inactive” in each case. Further, the Potency result in test [9] and in test [12] was “inactive” throughout. The call in test [3] was inactive. For the same compound, the max activation in test [6] was 0.445%. The Potency in test [14] was 13.3 µM (active).
Take `CCOc1ccc(NS(=O)(=O)c2ccc(N)cc2)nn1`: the Potency entry in test [1], in [2], in test [4], in [5], in [9] and in [10] was “inactive” each time. Moreover, the Potency entry in test [11], in [12] and in [13] was “inactive” throughout. The compound was called inactive in [3]. Also, the Potency in [14] was 30.9 µM (active).
Turning to `CCN(CC)CC1CCCCN1CC(=O)N1c2ccccc2C(=O)Nc2cccnc21` (centres undefined), the Potency entry in test [1], in test [2], in test [4], in test [5], in test [7] and in test [8] was “inactive” each time. Moreover, the Potency result in [9], in [14] and in test [11] was “inactive” each time. For the same compound, in test [3], the compound was called inactive. The Potency in test [13] is 6.92 µM (active).
Regarding `C[C@@H](N)C(=O)O`, the Potency result in [1], in test [2], in [4], in [5], in [7] and in test [8] was “inactive” throughout. Further, the Potency entry in [10], in [12] and in [13] was “inactive” in each case. The compound was called inactive in test [3]. For the same compound, in test [6], the max activation is -2.77%.
